High-throughput results: PubChem BioAssay, National Center for Advancing Translational Sciences (NCATS)
Lassa entry inh = Lassa virus entry inhibition | 300,000 tested, 1.2% active | Lassa virus pseudotype entry inhibition, cell reporter | AID 540256 | Potency, µM (highest dose often 37.9 µM), inactives show at the top dose activity change, negative = inhibition, actives largely listed as inhibitors; calls by dose curve; tested in HEK293 cells; note: potency is the fitted concentration of half-maximal effect; nearly all actives have a fitted effect of over 50% in size
VACV Venus inh = inhibitors of vaccinia virus (Venus reporter) | 330,000 tested, 0.46% active | Vaccinia virus Venus reporter expression, fluorescence | Potency, µM (series often up to 36.5 µM), without a hit: at the highest dose activity change, negative = inhibition, most hits filed as inhibitors; calls by dose curve; tested in A549 cells; note: potency is the fitted concentration of half-maximal effect; nearly all actives have a fitted effect of over 30% in size
MARV entry inh = blocks Marburg virus binding to or entry into cells. Potency, µM (doses to about 37.8 µM), for the others: at the top dose activity change, negative = inhibition, hits mostly inhibitors. 300,000 tested, 1.8% active. Marburg virus pseudotyped entry inhibition, cell reporter; calls by dose curve; tested in HEK293 cells; note: potency is the fitted concentration of half-maximal effect
FMDV antiviral = blocks foot and mouth disease virus | FMDV antiviral cell-based qHTS | Potency, µM (top dose mostly 57.9 µM), without a hit: top-dose activity change, negative = inhibition, most hits filed as inhibitors | 410,000 tested, 1.2% active | AID 1159524; calls by dose curve; tested in HEK293T cells; note: read-out not given here; potency is the fitted concentration of half-maximal effect; nearly all actives have a fitted effect of over 45% in size
HCMV antiviral = human cytomegalovirus inhibition | AID 1259415 | 410,000 tested, 4.5% active | activity change, negative = inhibition, % at 57.5 µM | HFF cells, HCMV-luciferase reporter, 72 h; active compounds read low; in the data active = activity change below about -60%; inconclusive = no clear call, values can overlap the other calls; inactive = above about -39%
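Two-dose cell screen: HFF monolayers treated with compounds and infected with luciferase-expressing HCMV at 1 PFU/cell, 72 h at 37C, then lysed for luciferase measurement.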
Vaccinia mCherry = vaccinia inhibition (mCherry reporter). Vaccinia virus mCherry reporter infection, fluorescence. Potency, µM (highest dose often 36.5 µM), inactives show at the top dose activity change, negative = inhibition, hits mostly inhibitors. 310,000 tested, 0.63% active; calls by dose curve; tested in A549 cells; note: potency is the fitted concentration of half-maximal effect; nearly all actives have a fitted effect of over 35% in size
Numbers without * were called inactive; i = inactive; ? = inconclusive; . = no result shown; [ ] = remark or other dose. Only some compounds are listed: those with a hit (about 6.5% of all), similar ones and a draw of the others. % is set by controls: 0 for no effect and ±100 for the full control effect.

SMILES	Lassa entry inh	VACV Venus inh	MARV entry inh	FMDV antiviral	HCMV antiviral	Vaccinia mCherry
O=[N+]([O-])c1ccc(N2CCCC2)nc1N1CCCC1	-6%	-15%	?	-14%	-4	i
O=C(CSc1nnc2c3ccccc3c3ccccc3c2n1)Nc1ccccc1F	12%	-1%	13%	-13%	-88*	i
CC1CCCN(CCCCOc2cccc(Br)c2)C1 (centres undefined)	3.3µM*	-18%	2.9µM*	-16%	-13	-16%
O=C(Nc1ccn(Cc2cccc3ccccc23)n1)c1cccnc1	?	?	?	?	-75*	-11%
CCC(=O)OCC(=O)C1(OC(=O)CC)C(C)CC2C3C(Cl)CC4=CC(=O)C=C[C@@]4(C)C3C(O)C[C@@]21C (some centres undefined)	.	-6%	.	-24%	.	-11%
CN(C)CCNC(=O)c1cccc(-c2cnc3c(NC=O)cc(-c4ccc(C(=O)N5CCOCC5)cc4)cn23)c1	.	4%	.	-14%	-64*	53%
COC1(OC)N=C(N)C2(C#N)C(c3ccc(F)cc3)C12C#N (centres undefined)	4%	-17%	-3%	-7%	-31	i
C[C@@H]1C[C@@H](CC(=O)NCC2Cc3cccc(-c4ccncc4)c3O2)NC(=S)N1 (some centres undefined)	.	-26%	.	8%	.	i
COc1cc(Cl)ccc1NC(=S)N(CCCN1CCOCC1)Cc1cn(C)c2ccccc12	?	-17%	?	11%	-92*	?
CCCc1nc(SCC(=O)NC2CC2)c2c(C)c(C)sc2n1	2%[46.1 µM]	-14%	18%[46.1 µM]	-11%	55	i
COc1ccc(Nc2nc(N3CCCCC3)nc(N3CCCCC3)n2)c(OC)c1	-3%	.	-7%	-23%	-16	.
COc1cccc(C(=O)Nc2cc(NC(=O)c3cccs3)ccc2C)c1	.	.	.	16%	-75*	.
Cc1ccc(C(=O)NC(=S)/C=C2\N(C)c3ccccc3C2(C)C)cc1	.	.	-2%	-27%	-68*	.
CN(C)CCCN1c2ccccc2Sc2ccc3ccccc3c21	?	?	?	?	17	10µM*
CSc1ncc(C(=O)NCc2ccc(F)cc2)c(-c2ccccc2)n1	20%[46.1 µM]	-11%	.	-5%	3	-11%
COC(=O)C1=C(C)N(Cc2ccccc2)C(=NCC2CC2)NC1c1ccccc1 (centres undefined)	.	.	-1%[14.2 µM]	.	.	.
Nc1cc(-c2cccc(F)c2)nn1S(=O)(=O)c1cccc2nsnc12	.	?	.	-2%	-101*	i
Cc1oc(-c2ccc(C(=O)NCCN(C)C)cc2)nc1CS(=O)(=O)c1ccccc1	?	-10%	.	-16%	-70*	-2%
Cn1nc(C(C)(C)C)cc1C(=O)NCc1ccc(N2CCCC2=O)cc1	-28%	.	?	?	-100*	.
Cc1ccc2sc(N(CCCN(C)C)C(=O)CCS(=O)(=O)c3ccccc3)nc2c1C	.	.	.	32µM*	0	.
COCCNC(=O)c1cn(C2CCN(C3CCCC3)CC2)nn1	.	4%	.	-2%	.	-6%
O=C1C2CCCCC2C(=O)N1c1nccs1 (centres undefined)	5%[46.1 µM]	6%	9%[46.1 µM]	-12%	22	i
CC(=O)NC(c1ccco1)c1cc(Cl)c2ccc(Cl)nc2c1O (centres undefined)	.	.	.	0%	-29	.
NC(=O)C1CCN(C(=O)CSc2ccsc2[N+](=O)[O-])CC1	.	.	.	-5%	-26	.
Cc1cccn2c(=O)c3cc(C(=O)NC4CCCC4)c(=N)n(CCCN4CCOCC4)c3nc12	-12%[46.1 µM]	-15%	3.5µM*	-8%	-25	-1%
SMILES	Lassa entry inh	VACV Venus inh	MARV entry inh	FMDV antiviral	HCMV antiviral	Vaccinia mCherry
CCN(CC)S(=O)(=O)c1ccc(-c2nnc(SCC(=O)N3CCOCC3)o2)cc1	23%	3.5µM*	3%	.	12	2.5µM*
CC(C)CN1CC[C@@]2(CCCN(C(=O)c3cc(C(F)(F)F)cc(C(F)(F)F)c3)C2)C1	.	.	.	-12%	.	.
CCN(CC)CCn1c2c(c(SCC(=O)Nc3ccc(C)c(F)c3)nc1=O)CCC2	-19%	-11%	16%	-23%	-99*	-15%
COc1ccccc1C(=O)Nc1ccc2c(c1)CCCN2C(=O)c1ccccc1	?	-15%	?	-8%	?	-18%
Cc1ccc(/C=N/NC(=O)c2cc(-c3ccncc3)nc3ccccc23)o1	-8%[46.1 µM]	-22%	?	-16%	-64*	?
Cc1csc(NC(=O)Cc2coc3cc(C)c(C(C)C)cc23)n1	2.8µM*	-18%	4µM*	?	-89*	.
CCCCOc1ccc(C(=O)Nc2ccc3c(c2)OCO3)cc1	.	.	.	45%	-36	.
Cc1cc(O)cc(C)c1NS(=O)(=O)c1ccc2ccccc2c1	.	.	.	-1%	-83*	.
COc1ccc(NC(=O)N2c3ccc(OC)cc3[C@@H](NCc3ccc(C)o3)[C@H](C)[C@H]2c2ccccc2)cc1	.	.	.	.	6	.
Cn1cnc(S(=O)(=O)N2CCC(C(=O)Nc3ccc(OC(F)(F)F)cc3)CC2)c1	18%[46.1 µM]	-20%	.	-13%	-60*	i
Cc1ccc(S(=O)(=O)N2C[C@@H]3CCCC[C@@H]3[C@@H](C)[C@H]2c2cn(Cc3ccccc3)c3ccccc23)cc1	.	?	.	0%	-97*	-25%
Cc1nn(Cc2ccccc2)c(C)c1C(=O)OCC(=O)c1cc(C)n(C2CC2)c1C	15µM*	.	-29%	-40%	?	.
Cc1cccc(OCC(=O)Nc2nnn(C)n2)c1C	26%	-23%	-19%	7%	-102*	-35%
CCOC(=O)CCN1C(=O)[C@H]2[C@H]3[C@H](O)[C@H](O)C/C(=N/NC(=O)OCc4ccccc4)[C@@H]3CC[C@@H]2C1=O	.	.	29%[14.2 µM]	.	.	.
CCn1c(-c2ccc(N)cc2)nc2ccccc21	.	-14%	.	16%	161	i
COc1cccc(CNS(=O)(=O)c2ccc(N3CCCCS3(=O)=O)cc2)c1	-25%[46.1 µM]	-22%	.	-29%	?	-26%
Cc1nc(C)c(-c2ccc(SCC(=O)Nc3ccc(Cl)c(Cl)c3)nn2)s1	?	-23%	.	?	13	-26%
CCn1ncc(Br)c1C(=O)Nc1ccc(C(C)C)cc1	-13%[46.1 µM]	-16%	13µM*	8%	150	-8%
Cc1n[nH]c(=O)c2c(NC(=O)CSc3nc4ccccc4c(=O)n3CCCO)oc(C)c12	-5%	-4%	-12%[46.1 µM]	-19%	-87*	-13%
O=C(N/N=C/c1cccnc1)c1cc(-c2ccc(Cl)cc2)nc2ccccc12	.	.	.	-4%	15	.
COc1cc2[nH]c(=O)n(CCC(=O)N3CCN(c4cc(Cl)ccc4C)CC3)c(=O)c2cc1OC	-23%	.	?	?	-64*	.
Cc1onc(-c2ccc(Cl)cc2)c1-c1ccnn1S(=O)(=O)c1cccc(C(F)(F)F)c1	-27%	-4%[7.34 µM]	10µM*	-17%	-36	-13%[7.34 µM]
